Calls of active or inactive are those of the source.
Experiment: PSAC antagonists in infected red cells, primary screen, cell-based, P. falciparum Indochina, OD700, 2 h (AID 1155);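 note: lysis reports solute entry through the parasite surface anion channel PSAC; channel blockers reduce lysis of infected cells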
Conditions: P. falciparum Indochina infected erythrocytes, osmotic lysis OD700; higher = more signal, called active from +8 up or from −8 down
For `CN1C(=O)[C@]2(CCC(=O)OC(C)(C)C)N=C(c3ccc(OCCCO)cc3)O[C@@H]2c2ccccc21`, the z-score was 29.3 (active).
In the case of `CC(c1ccccc1)C(O)C1C=CC2C(=O)N(c3ccccc3)C(=O)C2N1Nc1ccc(C#N)cc1` (stereo unspecified), the z-score is reported as 1.58 (inactive).
With `COCCOC(=O)N1C(=O)[C@@]2(c3cc(C#CCCO)ccc31)[C@H](C(=O)N1CCN(c3ncccn3)CC1)[C@H]1C(=O)O[C@H](c3ccccc3)[C@H](c3ccccc3)N1[C@@H]2c1ccc(O)cc1` the z-score was 0.133 (inactive).
In the case of `C#CCN(C/C=C/c1ccccc1)[C@H](CO[Si](C)(C)C(C)(C)C)c1ccccc1`, the z-score is reported as 0.984 (inactive).
For `NCCCC[C@@H]1NC(=O)[C@H]2C[C@@H](C(=O)O)[C@@H](c3cccc(OCCO)c3)N2C1=O`, the z-score was -0.195 (inactive).
In the case of `[N-]=[N+]=NCc1ccccc1C[C@]1(C(=O)N2CCCCC2)N=C(c2ccc(OCCCO)cc2)O[C@H]1c1ccccc1`, the z-score is reported as 5.49 (inactive).
For `CCCCC(=C=CC[C@H](O)c1ccc(OCCO)cc1)C[C@H](O)c1ccccn1`, the z-score was 2.3 (inactive).
For `CN(C)C(=O)[C@@]1(CCS(=O)(=O)c2ccccc2)N=C(c2ccc(OCCCO)cc2)O[C@H]1c1ccccc1N=[N+]=[N-]`, the z-score was 27.4 (active).
For `[N-]=[N+]=NCc1ccccc1[C@@H]1OC(c2ccc(OCCCO)cc2)=N[C@]1(Cc1ccccc1)C(=O)NCc1ccccc1`, the z-score was 4.26 (inactive).
In the case of `O=C(NCCO)C1=C[C@H](Oc2ccccc2I)[C@@H](O)[C@H](NCc2ccc(F)cc2)C1`, the z-score is reported as 1.82 (inactive).
In the case of `COc1ccc([Si](C)(C)[C@@H]2[C@@H](CC(=O)N(CCO)Cc3ccccc3)O[C@]3(C(=O)N(Cc4ccc(N5CCC5=O)cc4)c4ccccc43)[C@H]2C)cc1`, the z-score is reported as 0.924 (inactive).

— PubChem BioAssay
